Experimental data: the supplement of paper PMC6555819

Test system: PPARg:RXRa (NR concentration 180 nM, RXRa partner concentration 90 nM)
Experiment: PBM binding z-score (relative to random genomic background probes); higher = stronger binding; sequences stand for … in GC…GCGATTGACAGCGTAGAATGAAGG
Summary of the method: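 Custom Agilent 4×180K protein-binding microarrays carried double-stranded probes, each with a 34-nt variable region. These regions held direct-repeat seeds, single-nucleotide variants, half-site ablations and random human genomic background sequences. Ligand-free nuclear receptor dimers were incubated on the arrays for 1 h, antibodies against each partner (one per run) detected binding, and scanned fluorescence was regression-normalized. Binding z-scores take the random background probes as reference.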

Row | Sequence | PBM binding z-score
1 | GCTTGGAGATCAAGGTTAAGAAAGACTAAGCTAA | 0.135
2 | CCGAGTAGGTTATGGGGCATCCAGGCAACGGTGA | 3.95
3 | CCTTACGGGTCACGAGGTTATAGCACGACGAGCG | 7.45
4 | CCTCCTGGGCCAAAGGTCATTGATTCCAATGCTC | 9.24
5 | GATACCGGGTCAGCTAGAGGCCAGAGTATGGAAA | 2.92
6 | AGAACGAGGGCACGCTGAGTTGACAGCAGAGTAG | 2.25
7 | CGAATTAGGTCAGAACAGGACAGTGAAGGATGAT | 4.98
8 | CGAACTAGGTCATCGACAGGACAGTGAATAGTAA | 8.03
9 | ATCGAAAGGTCGAGGTGGGTATAGAGAAAGGGAA | 2.59
10 | TAGCCTAGGTCAGATCGGGCCACTATACGCTATA | 0.925
11 | ACTCGGAGGACAAAGGTCAGACCTACGCCAGTGA | 7.6
12 | AGACCGAGGGCAATGAGTTGATAGCACGGGTGGC | 0.499
13 | TGAACGAGGTTAAAGATCAGGGAACGTGGCGTCG | 5.17
14 | CCTAGTTAGTCAGGAGGTCACACACCGGATATGA | 2.42
15 | CAAACTAGGTCACGAAAGGTCCAAGTCGAATGAC | 8.99
16 | CAACCAAGGTGAACAAGGTCGTTGATTACTATTC | 1.33
17 | AGAATGACGTTACCAAAGATCAGGGAAACGCTTG | 0.77
18 | GCTGCTAGTTCAGGTTGGTCAGCTAACGGGTACG | -0.479
19 | ACTCGGAGGACCAAGGTCAGAGCTACGCCAGTGA | 0.947
20 | TAGCCTAGGTCATTCACGGGCCAGTATAGAAAGC | 2.05
21 | TAGCCTAGGTCATGCAGGGGCCAGTATAGAAAGC | 2.28
22 | TCGAGTAGGATACCAATGGGGCATTCAGCTTTCT | -0.0828
